Experimental data from PubChem BioAssay AID652105 (National Center for Advancing Translational Sciences (NCATS), 2013).
Hit rate of the full screen: of about 330,000 compounds, about 4,100 (1.2%) were called active. Another 2% or so got no clear call; they are omitted. The entries come from a sample that favours actives as a whole. Values without a mark were called inactive. Rule for the calls: active = max response of -50% or lower; inconclusive = between -30% and -50%; inactive = -30% or higher.

Each compound was assayed against Phosphatidylinositol 5-phosphate 4-kinase type-2 alpha (Homo sapiens) (UniProt P48426) (assay: qHTS for Inhibitors of phosphatidylinositol 5-phosphate 4-kinase (PI5P4K)). Conditions: PI5P4Kalpha enzyme, ADP-Glo luminescence, 60 min; stronger effect = lower value.
How it was run: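 Human PI5P4Kalpha with substrate in 0.038 M HEPES pH 7.4, 0.28 mM EGTA, 0.1% CHAPS, 5% DMSO; reaction started with 5 microM ATP (final), 60 min at room temperature. ADP formed read by ADP-Glo luminescence.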
% is set by controls: 0 for no effect and ±100 for the full control effect.
Note: value at the top dose of about 77 µM.

Chain of Phosphatidylinositol 5-phosphate 4-kinase type-2 alpha (Homo sapiens) (P48426 whole entry, looked up): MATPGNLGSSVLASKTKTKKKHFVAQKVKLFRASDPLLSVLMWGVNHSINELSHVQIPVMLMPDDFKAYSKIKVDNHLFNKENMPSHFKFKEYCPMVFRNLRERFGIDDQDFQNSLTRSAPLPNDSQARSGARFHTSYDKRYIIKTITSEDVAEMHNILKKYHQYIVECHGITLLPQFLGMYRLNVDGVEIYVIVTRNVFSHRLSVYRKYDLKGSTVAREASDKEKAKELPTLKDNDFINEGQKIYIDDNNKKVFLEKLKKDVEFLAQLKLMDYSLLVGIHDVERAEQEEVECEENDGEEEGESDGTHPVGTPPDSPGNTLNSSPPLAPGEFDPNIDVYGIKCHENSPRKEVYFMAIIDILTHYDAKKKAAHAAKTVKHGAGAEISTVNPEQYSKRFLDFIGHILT

SMILES | max response
Cc1ccc(/C=N/NC(=S)NC2CCCCC2)o1 | -0.109%
CC1=C(C(=O)N(C(C)C)C(C)C)CC(CC(=O)NCC2CCCCC2)C(=O)N1Cc1ccccc1 (stereo not given) | -7.86%
Cc1nnc(NC(=O)CCCOc2ccccc2)s1 | -10%
CCCCCn1nnnc1C1c2ccccc2C(=O)N1Cc1ccco1 (stereo not given) | -0.242%
CCC1(C)Cc2c(sc3[nH]c(=S)n(Cc4ccccc4)c(=O)c23)CO1 (stereo not given) | -15.7%
Cc1cc(C)n2c(NCc3ccccc3)c(CC(C)C)nc2n1 | -0.19%
C[C@@H]1C[C@@H]2O[C@H]2/C=C\C=C\C(=O)Cc2c(Cl)c(O)cc(O)c2C(=O)O1 | -50.5% (active)
CC(C)NC(=O)C1(C)CCCCN1Cc1cccc(C(F)(F)F)c1 (stereo not given) | 22.3%
O=C(NCc1cccs1)c1ccc(Br)o1 | 4.81%
CCOC(=O)c1ccn(S(=O)(=O)c2ccc(C)cc2)c1-c1ccccc1 | 12.7%
COc1cc2c(=O)n(C)c3ccccc3c2cc1OC | 1.08%
O=C(CSc1nnc(SCc2ccc(F)cc2)s1)Nc1ccc(C(=O)O)cc1 | -51.9% (active)
COc1cc(OC)cc(-c2nnc(SCC(=O)Nc3ccc(C(=O)O)cc3)s2)c1 | -16.4%
Oc1[nH]c2ccccc2c1N=Nc1c(F)c(F)c(F)c(F)c1F | 1.14%
O=C1NC[C@H](CCCCN2C[C@H](Cc3ccc(O)cc3)N(CCc3ccccc3)C(=O)C2=O)N(CCc2ccccc2)C1=O | -2.29%
O=c1[nH]c2ccccc2s1 | 5.23%
COCCN1C=C2C(=O)C(C)(OC(=O)C3CCCC3)C(=O)C=C2C=C1c1ccsc1 (stereo not given) | -2.59%
CCCc1[nH]nc2c1C(c1ccc(OC)c(Cn3nc(C)c(Br)c3C)c1)C(C#N)=C(N)O2 (stereo not given) | -0.298%
CNc1cnc(-c2cc(OC)c(OC)c(OC)c2)cn1 | 1.71%
COCc1cccc(-c2csc(C(O)c3ccc(F)cc3)n2)c1 (stereo not given) | 0.323%
CCCCN(C=O)c1c(CC)nc2c(OCc3ccccc3C(=O)OC)cccn12 | -7.91%
Nc1nnc(SCC(=O)Nc2ccc3nc(SCC(=O)Nc4ccccc4)sc3c2)s1 | -22.9%
Cn1c(Nc2ccc(F)cc2)nc2cc(-c3ccsc3)sc2c1=O | -0.288%
CCOC(=O)c1ccc(COC(=O)c2cc(=O)[nH]c3ccccc23)o1 | 0.0752%
CC1=NN(c2ccccc2)C(=O)C1C(=O)c1ccc([N+](=O)[O-])cc1 (stereo not given) | 0.85%
Cc1cccc(C)c1NC(=O)C(c1cccc2ccccc12)n1c(=O)c(-c2ccco2)nc2ccccc21 (stereo not given) | -75.2% (active)
COc1ccc(C)cc1-n1nnnc1SCc1nc2ccccc2c(=O)[nH]1 | -6.87%
O=C(Cc1c(F)cccc1Cl)Nc1ccc(-n2cnnn2)cc1 | 4.15%

SMILES | max response
CC1=C/C(=N\OS(=O)(=O)c2ccccc2)C=CC1=O | -78.8% (active)
COC(=O)c1ccc2nc(C3CCCCC3)c(Cc3cccc(F)c3)n2c1 | -0.596%
CCc1nc2c(OCCc3cccc(OC)c3)cccn2c1N(C)C(=O)c1ccc(C)cc1 | 2.18%
Clc1cccc(-c2nc3nc4ccccc4nc3n2Cc2ccco2)c1 | -4.59%
O=C(NN=Cc1ccc(N2CCOCC2)cc1)c1cc2ccccc2cc1O | -58.2% (active)
C#CCOCCOCCOCCNc1nc(N2CCN(C(=O)[C@H](C(C)C)n3cc(CCO)nn3)CC2)nc(N2CCN(C(=O)[C@H]([C@@H](C)CC)n3cc(CCCN=C(N)N)nn3)CC2)n1 | -3.39%
CCN1CCCC1CNC(=O)c1ccc2c(c1)NC(=O)/C(=C\c1ccccc1F)S2 (stereo not given) | -0.909%
CCCCNC(=O)OC1CC2CC1[C@H]1CCCCN1C2=O (stereo not given in full) | 2.78%
CCc1nc2ccc(C(=O)NC3CCN(Cc4ccccc4)CC3)cn2c1N(CC)CCOC | -1.84%
CC(=O)Nc1cccc(-c2cc(NC(C)=O)c3ncc(-c4ccccc4)n3c2)c1 | -5.78%
O=S(=O)(c1ccc(NC(=S)NN=C(C2CC2)C2CC2)cc1)N1CCOCC1 | -67.5% (active)
Cc1ccc(OCc2n[nH]c(=S)n2-c2ccccc2)cc1 | -0.211%
CCn1c(SC)nc(O)c(C(c2ccc(OC)c(O)c2)c2c(O)nc(SC)n(CC)c2=O)c1=O | -12.5%
CSc1nnc(SCc2nc3sc(C(=O)O)c(C)c3c(=O)[nH]2)s1 | -79.5% (active)
O=C(Nc1cc(Br)ccc1F)c1nc[nH]c1C(=O)NCc1ccccc1 | 32.1%
COc1ccc2[nH]cc(CCN3C(=O)c4ccc(C(=O)O)cc4C3=O)c2c1 | -70.3% (active)
CCc1cc(-c2nnn(CCC3COCCO3)c2CC)ccc1-c1cn(Cc2ccc3ccccc3c2)nn1 (stereo not given) | 10.5%
C[N+](C)(C)CCOP(=O)([O-])OC[C@H](O)CO | -87.3% (active)
Cc1cccc(N2CCN(c3ccc(NC(=O)/C=C\C(=O)O)cc3)CC2)c1 | -9.89%
CCN1C(=O)[C@@H]2[C@@H]3CN(S(=O)(=O)c4ccccc4C)[C@@H](c4ccc(Cl)cc4)[C@@H]3C(=O)C[C@@H]2C1=O | -5.23%
CCCCN1C(=O)C(CC(=O)NCc2cccs2)CC(C(=O)N2CCCCCC2)=C1C (stereo not given) | 8.96%
CN1CCN(/N=C/c2ccc(-c3ccc([N+](=O)[O-])cc3)o2)CC1 | -0.908%
CN(CC(=O)Nc1cccc(F)c1)C(=O)CC1CCCC1 | 2.62%
CCOCCC(=O)Nc1ccc2c(c1)c(=O)n(C)n2-c1ccc2ccccc2c1 | 0.749%
CC1=C(C(=O)OC(C)(C)C)C(c2ccc(Br)cc2)NC(=O)N1CCCC(=O)O (stereo not given) | -68.2% (active)
FC(F)(F)C1CCCN(c2nsc3ccccc23)C1 (stereo not given) | -91.2% (active)
CC(C)C[C@H]1CN([C@@H](Cc2ccccc2)CN2CCC[C@@H]2CN2C(=O)C(=O)NC[C@@H]2Cc2ccc(O)cc2)C(=O)C(=O)N1CCc1ccccc1 | -1.65%
